The panel holds about 83,000 compounds, 20% with a hit somewhere; the sample as a whole holds those more often.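 Method: cells in 96-well plates; compound added at one concentration; 48 h incubation; percent growth measured; values under 10 scored active.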 Unmarked numbers belong to inactive results. Active and inactive are the calls of the source.

Among the test systems are HCT-15 colon; HT29 colon; SNB-19 CNS; U251 CNS; PC-3 prostate; SK-MEL-5 melanoma; UACC-62 melanoma; LOX IMVI melanoma; SK-MEL-28 melanoma; SK-MEL-2 melanoma; EKVX NSCLC; SN12C renal; UO-31 renal; TK-10 renal; ACHN renal; CAKI-1 renal; A498 renal; CCRF-CEM leukemia; MOLT-4 leukemia; SNB-75 CNS.
What all share (experiment): NCI-60 one-dose screen, 48 h (100 = growth as untreated, 0 = no growth, -100 = all killed)
Conditions in all cases: 10 µM unless noted

Regarding `OC1CSSC1Cn1cnc2c(Nc3ccc(F)c(Cl)c3)ncnc21` (centres undefined), the growth with HCT-15 colon was 92.5%; with HT29 colon it was 83.2%; in the experiment on SNB-19 CNS it was 90.4%; in the experiment on U251 CNS, 84.3%; with PC-3 prostate it was 80.5%; in the experiment on SK-MEL-5 melanoma, 88.2%. The growth with UACC-62 melanoma was 16.3%; in the experiment on LOX IMVI melanoma, 47.9%; in the experiment on SK-MEL-28 melanoma it was 78.3%; with SK-MEL-2 melanoma, 93.3%; in the experiment with EKVX NSCLC it was 58.5%; with SN12C renal it was 98.9%. The growth is 44% with UO-31 renal; 96.1% in the experiment on TK-10 renal; 98.1% in the experiment on ACHN renal; 105% in the experiment with CAKI-1 renal; 103% in the experiment with A498 renal; 29.6% with CCRF-CEM leukemia. Also, in the experiment on MOLT-4 leukemia, the growth is -27.1% (active).
Consider `c1ccc(-c2cn3nc(-c4c[nH]c5ccccc45)sc3n2)cc1`, for which the growth was 56.2% with HCT-15 colon; 86% with HT29 colon; 87.6% in the experiment on SNB-19 CNS; 92.4% in the experiment with U251 CNS; 76.8% with PC-3 prostate; 74.2% with SK-MEL-5 melanoma. For the same compound, the growth is 71% with UACC-62 melanoma; 86% in the experiment with LOX IMVI melanoma; 86.8% in the experiment with SK-MEL-28 melanoma; 94.4% in the experiment with SK-MEL-2 melanoma; 70.3% with EKVX NSCLC; 83% with SN12C renal. In addition, the growth was 46.4% in the experiment on UO-31 renal; 105% with TK-10 renal; 83.3% in the experiment with ACHN renal; 66.1% in the experiment with CAKI-1 renal; 89.9% in the experiment with A498 renal; 86.4% in the experiment on CCRF-CEM leukemia. Besides, the growth with MOLT-4 leukemia was 83.9%.
In the case of `COc1ccc2c(O)cc3c(c2c1)[C@H](CCl)CN3C(=O)c1cc2cc(NC(=O)CCN3CCOCC3)ccc2[se]1`, the growth in the experiment with HCT-15 colon was 0% (active); in the experiment with HT29 colon, -39.8% (active); with SNB-19 CNS it was -76.2% (active); with U251 CNS, -85.7% (active); in the experiment on PC-3 prostate, 74.1%; in the experiment with SK-MEL-5 melanoma, -85.9% (active). For the same compound, the growth in the experiment on UACC-62 melanoma is -76.4% (active); in the experiment with SK-MEL-28 melanoma it was -58.7% (active); in the experiment with SK-MEL-2 melanoma, -84.3% (active); in the experiment on EKVX NSCLC, -59.3% (active); with SN12C renal, -88.1% (active); in the experiment on UO-31 renal, -46.9% (active). Further, the growth is -32.2% (active) in the experiment with TK-10 renal; -1.81% (active) in the experiment on ACHN renal; -26.3% (active) in the experiment on CAKI-1 renal; -90.9% (active) in the experiment with A498 renal; 76% with CCRF-CEM leukemia; 74.2% with MOLT-4 leukemia.
`COc1cc(OC)cc(C(=O)Nc2cnc(Nc3ccc(N4CCOCC4)nc3)nc2Oc2ccc(C(F)(F)F)cc2)c1`: the growth in the experiment with HCT-15 colon was 75.4%; in the experiment with HT29 colon it was 46.8%; in the experiment on SNB-19 CNS, 44.1%; in the experiment on U251 CNS it was 65.6%; in the experiment on PC-3 prostate it was 71.4%; in the experiment with SK-MEL-5 melanoma, 93%. The growth in the experiment on UACC-62 melanoma is 76.3%; with LOX IMVI melanoma, 69.7%; with SK-MEL-28 melanoma it was 98.9%; in the experiment on SK-MEL-2 melanoma, 94.6%; in the experiment with EKVX NSCLC it was 90.2%; with SN12C renal, 43.6%. Also, the growth in the experiment on UO-31 renal is 58.1%; with TK-10 renal, 81.9%; in the experiment on ACHN renal it was 66.4%; in the experiment with CAKI-1 renal it was 59.7%; in the experiment on A498 renal it was 77.7%; with CCRF-CEM leukemia it was 86%. Moreover, the growth with MOLT-4 leukemia is 80.7%.
Consider `C=CC(=O)Nc1ccc2ncnc(Nc3cccc(NS(=O)(=O)CCC)c3Cl)c2c1`, for which the growth in the experiment on HCT-15 colon is 67.9%; with HT29 colon, 7.98% (active); in the experiment with SNB-19 CNS it was 49%; in the experiment on U251 CNS, 52.5%; with PC-3 prostate, 68%; in the experiment with SK-MEL-5 melanoma, 52.4%. For the same compound, the growth is 6.45% (active) with UACC-62 melanoma; 40.7% in the experiment with LOX IMVI melanoma; 15% with SK-MEL-28 melanoma; 51.9% in the experiment with SK-MEL-2 melanoma; 51.8% in the experiment with EKVX NSCLC; 22.9% in the experiment on SN12C renal. Besides, the growth in the experiment with UO-31 renal was 19.2%; in the experiment on TK-10 renal, 11.3%; in the experiment with ACHN renal it was 29.3%; with CAKI-1 renal, 22.6%; with A498 renal it was -14.3% (active); in the experiment with CCRF-CEM leukemia, 50.2%. Further, in the experiment on MOLT-4 leukemia, the growth was 67.3%.
With `CCCN1C(=O)N(CCC)C2C1NC(=S)N2/N=C/C=C/c1ccccc1OC` (centres undefined), the growth in the experiment with HCT-15 colon is 19.3%; in the experiment with HT29 colon it was 2.43% (active); in the experiment with SNB-19 CNS it was 24.6%; in the experiment with U251 CNS, 11.9%; in the experiment on PC-3 prostate, 28.7%; in the experiment on SK-MEL-5 melanoma, 26.9%. In addition, the growth in the experiment on UACC-62 melanoma is 28.5%; in the experiment on LOX IMVI melanoma, 41%; in the experiment with SK-MEL-28 melanoma, 50%; in the experiment on SK-MEL-2 melanoma, 49.6%; with EKVX NSCLC, 51.5%; in the experiment on SN12C renal, 38.3%. For the same compound, the growth in the experiment with UO-31 renal is 39.5%; in the experiment on TK-10 renal, 57.3%; in the experiment with ACHN renal it was 41.4%; in the experiment with CAKI-1 renal, 26.6%; in the experiment on A498 renal, -5.66% (active); with CCRF-CEM leukemia, 10.1%. Besides, in the experiment with MOLT-4 leukemia, the growth is 27.6%.
For the compound `Cc1ccccc1NC(=O)c1sc2nc3c(cc2c1N)CCCC3`, the growth in the experiment with HCT-15 colon is 25%; with HT29 colon, 7.53% (active); with SNB-75 CNS it was 37.8%; with SNB-19 CNS, 30.9%; in the experiment on PC-3 prostate, 29.9%; in the experiment on UACC-62 melanoma it was 27.6%. The growth with LOX IMVI melanoma is 40.5%; with SK-MEL-28 melanoma, 75.1%; in the experiment with SK-MEL-2 melanoma, 26.4%; in the experiment on EKVX NSCLC it was 45.8%; with SN12C renal, 37.3%; with UO-31 renal, 45.2%. The growth was 57.5% with TK-10 renal; 51.2% with ACHN renal; 51% in the experiment on CAKI-1 renal; -3.82% (active) with A498 renal; 20.9% in the experiment on CCRF-CEM leukemia; 27.4% in the experiment on MOLT-4 leukemia.
In the case of `COc1ccc(NC(=O)c2ccc(Cl)cc2Cl)cc1`, the growth in the experiment with HCT-15 colon is 94%; with HT29 colon, 100%; in the experiment with SNB-19 CNS it was 104%; in the experiment with PC-3 prostate, 98.8%; in the experiment with SK-MEL-5 melanoma, 92.3%; in the experiment with UACC-62 melanoma, 96.3%. Moreover, the growth with LOX IMVI melanoma was 98.2%; in the experiment with SK-MEL-28 melanoma it was 105%; in the experiment on SK-MEL-2 melanoma it was 106%; in the experiment with EKVX NSCLC, 89.1%; with SN12C renal, 101%; with UO-31 renal, 96.5%. For the same compound, the growth is 88.3% in the experiment with TK-10 renal; 117% in the experiment with ACHN renal; 95.7% in the experiment on CAKI-1 renal; 72.6% with A498 renal; 106% in the experiment on CCRF-CEM leukemia; 107% with MOLT-4 leukemia.

(Values after PubChem BioAssay (NCI).)
